Measured values reported in PubChem BioAssay (NCATS).
Results filed as inconclusive are left out. A call without a number means that no potency is given here. The source made the active and inactive calls. Calls follow the shape of the dose curve; as a rule, active = well fitted inhibition curve with a large enough effect; inconclusive = small, poorly fitted or top-dose-only effect; inactive = flat fitted curve, though single readings scatter.

Tested on: DFO2036
Test: qHTS profiling for inhibitors of Plasmodium falciparum proliferation (AID 504749); also: nearly all actives have a fitted effect of over 60% in size
Conditions: P. falciparum in erythrocytes, SYBR Green DNA, 72 h; series mostly up to 28.7 µM
Excerpt: NIH National Institute of Allergy and Infectious Diseases [NIAID] NIH Chemical Genomics Center [NCGC] MLPCN Grant: None Assay Provider: Xinzhuan Su, NIAID NCGC Assay Overview: Plasmodium falciparum is a virulent malarial parasite that kills 1-2 million people worldwide each year. Transmitted by mosquitoes, the sporozoite form of the parasite enters the blood stream to infect hepatocytes, where they become merozoites that infect red blood cells (erythrocytes). Within erythrocytes, merozoites begin a […] cycle of growth and division, after which the parasite is released to infect new red blood cells. Gametocytes, which form within erythrocytes as well, circulate in the bloodstream and are ingested by the mosquito, thereby completing the life cycle. To profile malarial isolates for differential chemical responses and to identify inhibitors of malarial growth, an assay that measures P. falciparum growth and replication within erythrocytes was employed. This assay uses a DNA binding fluorescent dye (SYBR Green) to detect parasite DNA following cell lysis. Because mature erythrocytes lack DNA, only Plasmodium-derived DNA is detected.
NCGC Assay Protocol Summary: The SYBR Green viability assay was adapted from a method described previously (Plouffe et al., 2008). For screening 3 ul culture medium was dispensed into 1536 well black clear bottom plates (Aurora Biotechnologies) using a Multidrop Combi (Thermo Fisher Scientific Inc.), 23 nL compounds in DMSO were added by a pin tool (Kalypsys), and 5 ul of erythrocytes infected with P. falciparum (0.3% parasitemia, 2.5% hematocrit final concentration) were added. The plates were incubated at 37 C in a humidified incubator in 5% CO2 for 72 h, and 2 ul lysis buffer (20 mM Tris HCl, 10 mM EDTA, 0.16% saponin, 1.6% triton X, 10X SYBR Green I supplied as 10,000X […] by Invitrogen) was added to each well. The plates were mixed for 25 sec with gentle shaking and incubated overnight at room temperature in the dark. The following morning, fluorescence intensity at 485(14) nm excitation and 535(25) nm emission wavelengths was measured on an EnVision (Perkin Elmer) plate reader. Plate reads were normalized relative to the control inhibitor (0.29 uM artemisinin) and vehicle (DMSO) wells present on each plate and then corrected by an algorithm using vehicle-only control plates at the beginning and end of the compound plate stack.
Potency is read from the fitted curve at half-maximal effect.

Compound | Potency
C[C@@H](O)[C@@H]1C(=O)N2C(C(=O)O)=C([C@H]3CCCO3)S[C@H]12 | inactive
CC1(C)CC1C(=O)N/C(=C/CCCCSCC(N)C(=O)O)C(=O)O (stereo not given) | inactive
C[C@@H]1CCN(C(=O)[C@H](CCCNC(=N)N)NS(=O)(=O)c2cccc3c2NC[C@H](C)C3)[C@@H](C(=O)O)C1 | inactive
CC1=C[C@@H](O)CC(C)(C)[C@@H]1/C=C/C(C)=C/C=C/C(C)=C/C=C/C=C(C)/C=C/C=C(C)/C=C/C1=C(C)C[C@H](O)CC1(C)C | inactive
CC[C@@H]1/C=C(\C)C[C@H](C)C[C@H](OC)[C@H]2O[C@@](O)(C(=O)C(=O)N3CCCC[C@H]3C(=O)O[C@H](/C(C)=C/[C@@H]3CC[C@H](Cl)[C@H](OC)C3)[C@H](C)[C@@H](O)CC1=O)[C@H](C)C[C@@H]2OC | inactive
C=CCN1CC(C(=O)N(CCCN(C)C)C(=O)NCC)CC2c3cccc4[nH]cc(c34)CC21 (stereo not given) | inactive
O=C1NC(=O)C2C3C=CC(C3)C12 (stereo not given) | inactive
CC1(C)O[C@@H]2C[C@H]3[C@@H]4CCC5=CC(=O)C=C[C@]5(C)[C@H]4C(O)C[C@]3(C)[C@]2(C(=O)CO)O1 (stereo not given in full) | inactive
C/C=C\C[C@H](C)[C@H](O)[C@H]1C(=O)N[C@@H](CC)C(=O)N(C)CC(=O)N(C)[C@@H](CC(C)C)C(=O)N[C@@H](C(C)C)C(=O)N(C)[C@@H](CC(C)C)C(=O)N[C@@H](C)C(=O)N[C@@H](C)C(=O)N(C)[C@@H](CC(C)C)C(=O)N(C)[C@@H](CC(C)C)C(=O)N(C)[C@@H](C(C)C)C(=O)N1C | 2.51 µM (active)
OCC1OC(O)C(O)C(O)C1O (stereo not given) | inactive
CO/N=C(/C(=O)N[C@@H]1C(=O)N2C(C(=O)O)=C(CSc3nnnn3C)CS[C@H]12)c1csc(N)n1 | inactive
OCC1O[C@H](Oc2ccc(O)cc2)C(O)C(O)C1O (stereo not given in full) | inactive
CC1C(=O)C(=O)C=CN1C (stereo not given) | inactive
Cc1ccc(Nc2ncccc2C(=O)O)cc1C | inactive
CCCCCCCCCCCCCCCC(=O)OCC(COP(=O)(O)OCC[N+](C)(C)C)OC(=O)CCCCCCCCCCCCCCC (stereo not given) | inactive
CC(C)C(=O)OCC(=O)[C@@]12OC(C3CCCCC3)O[C@@H]1CC1C3CCC4=CC(=O)C=C[C@]4(C)C3[C@@H](O)C[C@@]12C (stereo not given in full) | 0.501 µM (active)
CC(=O)OC1C([N+]2(C)CCCCC2)C[C@H]2C3CC[C@H]4C[C@H](OC(C)=O)C([N+]5(C)CCCCC5)CC4(C)C3CCC12C (stereo not given in full) | inactive
CO/N=C(/C(=O)N[C@@H]1C(=O)N2C(C(=O)O)=C(CSC(=O)c3ccco3)CSC12)c1csc(N)n1 (stereo not given in full) | inactive
CCN1CCN(C(=O)NC(C(=O)NC2C(=O)N3C(C(=O)O)=C(CSc4nnnn4C)CSC23)c2ccc(O)cc2)C(=O)C1=O (stereo not given) | inactive
Cc1cnc(C(=O)O)cn1 | inactive

Compound | Potency
COc1ccc2cc1Oc1cc3c(cc1OC)CC[N+](C)(C)C3Cc1ccc(cc1)Oc1c(OC)c(OC)cc3c1C(C2)[N+](C)(C)CC3 (stereo not given) | inactive
C/C1=C2/[N-]C(C(CC(N)=O)[C@@]2(C)CCC(=O)NCC(C)OP(=O)([O-])O[C@H]2[C@@H](O)[C@@H](n3cnc4cc(C)c(C)cc43)O[C@@H]2CO)[C@]2(C)N=C(/C(C)=C3N=C(/C=C4N=C1C(CCC(N)=O)C\4(C)C)[C@@H](CCC(N)=O)[C@]\3(C)CC(N)=O)[C@@H](CCC(N)=O)[C@]2(C)CC(N)=O.CC(=O)O.[Co] (stereo not given in full) | inactive
CCCCC(=O)OCC(=O)[C@]1(O)Cc2c(O)c3c(c(O)c2[C@H](OC2CC(NC(=O)C(F)(F)F)C(O)C(C)O2)C1)C(=O)c1c(OC)cccc1C3=O (stereo not given in full) | 2.51 µM (active)
C[C@@H]1CC2C3CCC4=CC(=O)C=C[C@]4(C)[C@@]3(F)[C@@H](O)C[C@]2(C)[C@@]1(O)C(=O)COC(=O)c1cccc(S(=O)(=O)O)c1 (stereo not given in full) | inactive
CC(C)C[C@@H](NC(=O)[C@@H](Cc1ccccc1)NC(=O)c1cnccn1)B(O)O | 0.112 µM (active)
Oc1cc2cc(CCN3CCN(c4nsc5ccccc45)CC3)c(Cl)cc2[nH]1 | inactive
C=NC(C(=O)NC1C(=O)N2C1SC(C)(C)C2C(=O)O)c1ccccc1 (stereo not given) | inactive
Cc1cc2nc3c(=O)[nH]c(=O)nc-3n(CC(O)C(O)C(O)COP(=O)(O)O)c2cc1C (stereo not given) | inactive
C[C@@H]1CC2[C@@H]3C[C@H](F)C4=CC(=O)C(Cl)=C[C@]4(C)[C@@]3(F)[C@H](O)C[C@]2(C)[C@@]1(O)C(=O)CO (stereo not given in full) | inactive
CC(C)(C)NC[C@H](O)CSc1nc(-c2ccc(C(N)=O)s2)cs1 | inactive
COc1cc(/C=C2\CCC/C(=C\c3ccc(O)c(OC)c3)C2=O)ccc1O | 11.2 µM (active)
COc1cc2c(cc1O)CCN[C@@]21CS[C@H]2c3c(OC(C)=O)c(C)c4c(c3C(COC1=O)N1C2C2c3c(cc(C)c(OC)c3O)CC([C@@H]1O)N2C)OCO4 (stereo not given in full) | 0.0009 µM (active)
C=C[C@H]1CN2CCC1C[C@H]2[C@H](O)c1ccnc2ccc(OC)cc12 (stereo not given in full) | 0.631 µM (active)
CCN(CC)C(=O)[C@@]1(c2ccccc2)C[C@@H]1CN | inactive
CC[C@H](C)[C@H]1O[C@]2(CC[C@@H]1C)C[C@@H]1C[C@@H](C/C=C(\C)[C@H](O[C@@H]3C[C@H](OC)[C@H](O[C@@H]4C[C@H](OC)[C@@H](O)[C@H](C)O4)[C@H](C)O3)[C@@H](C)/C=C/C=C3\CO[C@@H]4[C@H](O)C(C)=C[C@@H](C(=O)O1)[C@]34O)O2 | 0.794 µM (active)
CCN(CC)CC(=O)Nc1c(C)cc(C)cc1C | inactive
C=C(NCc1ccccc1)c1ccccc1O | inactive
O=C(O)CC(O)CC(O)/C=C/c1c(C2CC2)nc2ccccc2c1-c1ccc(F)cc1 (stereo not given) | inactive
O=C(O)c1ccc(N[C@@H]2OC[C@@H](O)[C@@H](O)[C@@H]2O)cc1 | inactive
O=C(O)C(O)c1ccccc1 (stereo not given) | inactive
